High-throughput results deposited in PubChem by several laboratories.
Sampled rows, rich in hits. Any-hit rate of the full collection: about 3%.
TWEAK Fn14 block: TWEAK-Fn14 signaling inhibition | AID 1159606 | inhibition, % at 10 µM | TWEAK-stimulated Fn14 reporter cells, luciferase luminescence, 8 h | 2% of 360,000 active; in the data active = inhibition above about 50%
LMP1 NFkB inh: inhibitors of Epstein-Barr LMP1-induced NF-kappaB reporter. LMP1-induced NF-kappaB luciferase reporter cells, luminescence. inhibition, % at 12.5 µM. 0.69% of 350,000 active; in the data active = inhibition above about 41%; inconclusive = no clear call, values can overlap the other calls
TRPM1 prom inh: inhibitors of MITF-driven TRPM1 promoter in melanoma cells; SK-MEL-5 TRPM1 promoter luciferase, 24 h; inhibition, % at 12.5 µM; 0.83% of 330,000 active;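 active = mean inhibition across replicates of 60% or more, whatever share of single replicates reaches that level; inconclusive = some that reach 60%, reason not given; inactive = mean inhibition across replicates below 60%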
TROY NFkB inh: TROY signaling inhibition | AID 1347056 | Q293 LMP1-TROYcd NF-kB luciferase reporter, 4 h | 0.98% of 360,000 active | inhibition, % at 10 µM;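 active = compounds whose plate-normalised and pattern-corrected inhibition of the luciferase reporter signal at the single screening dose is 50% or more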
MITF act: activators of MITF-driven TRPM1 promoter activity in SK-MEL-5 cells | SK-MEL-5 TRPM1-promoter luciferase, 24 h; % of positive control, neutral wells = 0 | activation, % at 12.5 µM | 0.75% of 300,000 active;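 active = mean activation of at least 80% with every replicate also reaching 80%; inconclusive = mean reaches 80% but some replicate falls short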
LGR2 inh: inhibitors of bursicon-induced Drosophila LGR2 receptor cAMP signaling; HEK293 LGR2, CRE-luciferase, bursicon-stimulated, 4 h; inhibition, % at 9.99 µM; 0.35% of 380,000 active; AID 720647;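 active = drop in luminescence signal, shown as inhibition above about 50% in the replicate tests, limit read from the data, passing the limit was not always enough; inconclusive = probably only some replicates passing the limit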;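 note: agonist challenge used bursicon conditioned medium at about half maximal strength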
Hits are given with their value; - = inactive; ? = inconclusive; . = no result shown.

SMILES	TWEAK Fn14 block	LMP1 NFkB inh	TRPM1 prom inh	TROY NFkB inh	MITF act	LGR2 inh
CC1(Cc2ccc(F)cc2)C(=O)Nc2ccc(-c3cccnc3)cc21 (stereo unspecified)	64	.	.	-	.	-
O=C(c1ccc(F)cc1)N1CC(=O)N2[C@H](CO)[C@H](c3ccc(-c4cccnc4)cc3)[C@H]2C1	.	.	.	.	.	-
Cn1nnc2cc(C(=O)NC3CCCCC3)ccc21	-	59.0	-	-	-	.
CCCC(=O)N/C(N)=N/c1nc2ccccc2o1	-	-	-	-	87.6	-
O=C(Nc1ccc(Br)cc1F)c1ccc2nsnc2c1	-	-	-	-	129	-
COCC#Cc1cnc2c(c1)C(=O)N([C@H](C)CO)C[C@H](C)[C@H](CN(C)S(=O)(=O)c1cn(C)cn1)O2	.	.	.	.	.	-
COCCn1c(C)cc(C(=O)COC(=O)c2ccccc2Br)c1C	105	54	81	92	-	.
Cc1cc(C(=O)N/N=C/c2ccc3c(c2)OCO3)c(C)o1	-	-	-	-	-	-
CC(C)c1c(C(=O)N/N=C/c2cccc(OCc3ccc(F)cc3)c2)nnn1-c1nonc1N	-	-	-	52.7	-	-
COc1ccc(C2c3ccc4ccccc4c3Oc3ncn(CCO)c(=N)c32)cc1 (stereo unspecified)	-	-	78	-	-	-
O=C1CC(c2ccccc2)=NN1c1ccccc1	-	-	-	52	-	-
C[C@H](NC(=O)[C@H]1[C@H](CO)[C@H]2Cn3c(cccc3=O)[C@H]2N1C(=O)C1CC1)c1ccccc1	.	.	.	.	.	-
CN(C)c1ccc(NC(=S)c2ccccn2)cc1	99	73	79	81	-	99
C[C@@H]1CN([C@@H](C)CO)C(=O)c2cc(N(C)C)ccc2O[C@@H](C)CCCCO[C@@H]1CN(C)S(=O)(=O)c1cn(C)cn1	.	.	.	.	.	-
O=C(CSc1nccn1-c1ccccc1)c1ccc(Cl)cc1	-	-	-	-	-	.
CC(=O)c1sc(NC(=O)c2ccccc2F)nc1-c1ccccc1	-	-	-	-	87.6	-
Cc1ccc(C(=O)Nc2ccc(C)c(S(=O)(=O)Nc3ccccc3Cl)c2)s1	-	-	-	-	-	-
CCCC(=O)Nc1ccc2c(c1)OC[C@@H](C)N(CCC(F)(F)F)C[C@@H](C)[C@H](OC)CN(C)C2=O	.	.	.	.	.	-
COc1ccccc1S(=O)(=O)N[C@H]1CC[C@H](CCNC(=O)C2CCCC2)O[C@@H]1CO	.	.	.	.	.	-
CCCCCCCn1c2c(c(=N)c3c1CCC3)CCCC2	61	41	68	-	-	.
O=C(/C=C/Nc1ccccc1F)c1ccc(Br)cc1	-	-	-	-	-	-
Cc1cc(C)cc(NC(=O)COC(=O)Cc2ccccc2F)c1	75	-	.	-	.	-
CSc1nc2ccc(Cl)cc2[nH]1	-	-	-	-	-	.
CCCCCc1c(-c2ccccc2OC)ncn1CCc1ccccc1OC	52	.	.	56	.	?
CCC(=O)Nc1ccc2c(c1)C(=O)N(C)[C@H]1CC[C@H](CC(=O)NCc3ccccc3)O[C@H]1CO2	.	.	.	.	.	-
SMILES	TWEAK Fn14 block	LMP1 NFkB inh	TRPM1 prom inh	TROY NFkB inh	MITF act	LGR2 inh
Nc1c(C(=O)Nc2ccc3c(c2)OCCO3)nnn1Cc1ccc(Cl)cc1	-	-	-	-	130	-
O=C(Nc1ccccc1)[C@@H]1[C@@H](CO)[C@@H]2Cn3c(cccc3=O)[C@@H]2N1Cc1ccccc1Cl	.	.	.	.	.	-
O=C(Nc1ccccc1Cl)c1ccc2nccnc2c1	-	-	-	-	103	-
CCc1cc2c(=O)c(-c3nc4ccccc4[nH]3)coc2c(CN2CCCCC2C)c1O (stereo unspecified)	-	-	-	-	-	-
Cc1ccc2c(c1)N(CC(=O)NCCCN1CCCC1)C(=O)CO2	-	-	-	-	-	-
C[C@@H]1CN([C@@H](C)CO)C(=O)c2cc(NC(=O)CCN3CCOCC3)ccc2O[C@@H]1CN(C)S(=O)(=O)c1cn(C)cn1	.	.	.	.	.	-
O=C(c1ccccc1Cl)N1CCN(S(=O)(=O)c2cccs2)CC1	-	-	-	-	-	-
COc1ccc(S(=O)(=O)N2CCOCC2)cc1NC(=O)COC(=O)C1COc2ccccc2O1 (stereo unspecified)	-	-	-	69	-	-
Cc1ccc(C(=O)c2ccccc2C(=O)OCC(=O)NCCc2ccc(Cl)cc2Cl)cc1	-	-	-	-	-	-
Cc1ccc(CSc2nnc(CCCCCNC(=O)OC(C)(C)C)o2)cc1	-	-	-	-	.	-
Cc1cc(N2CCN(c3nc(-c4ccccc4)cs3)CC2)c2ccccc2n1	66	-	-	-	-	-
O=C(NCc1ccco1)/C(=C\C=C\c1ccccc1)NC(=O)c1ccccc1Br	-	-	-	70	-	-
C[C@@H]1CCCCO[C@@H](CN(C)CC2CCCCC2)[C@@H](C)CN([C@@H](C)CO)C(=O)c2cc(NS(=O)(=O)c3cccs3)ccc2O1	.	.	.	.	.	-
OC[C@H]1[C@H](c2ccc(-c3ccccc3)cc2)[C@@H]2CN(CCC(F)(F)F)CCCCN12	.	.	.	.	.	-
Cc1ccc(C=NNc2ccc([N+](=O)[O-])cn2)cc1	-	-	-	-	122.2	-
O=C(Nc1nc(-c2ccccc2)cs1)C1CCCN(S(=O)(=O)c2ccccc2)C1 (stereo unspecified)	88.0	-	-	-	-	-
COc1cccc2c1OCC(C(=O)Nc1nccs1)=C2	-	-	-	-	119	-
C[C@@H]1CN([C@H](C)CO)C(=O)c2cc(NC(=O)c3ccccc3)ccc2O[C@@H](C)CCCCO[C@@H]1CN(C)C(=O)Cc1ccccc1	.	.	.	.	.	-
CSc1ccccc1OCc1cc(C(=O)N2CCN(c3ncccn3)CC2)no1	-	-	-	-	-	-
CSc1ccccc1OCc1cc(C(=O)N2CCSCC2)no1	-	-	-	-	133	-
CC(C)Oc1ccc(F)cc1-c1cc(C(=O)NCc2ccc(C(F)(F)F)cc2)[nH]n1	-	.	.	-	.	-
O=C(CN(c1ccc(Cl)cc1)S(=O)(=O)c1ccc(Cl)c([N+](=O)[O-])c1)NCCc1ccccc1	-	-	-	-	-	-
COC(=O)c1c(C)[nH]c(C(=O)OCc2ccc(F)cc2)c1C	-	-	-	-	114.1	.
COc1cc(OC)cc(-c2oc(=O)c3cc(OC)c(OC)cc3c2C(F)(F)F)c1	-	-	70	-	-	-
COc1ccc2cc(C#N)c(SCC(=O)N3CCCC3)nc2c1	-	-	-	-	-	.
CCC(=O)N1CCc2cc(S(=O)(=O)CCC(=O)NCCc3ccccc3)ccc21	-	-	-	-	-	.
C/C=C/c1ccc([C@H]2[C@@H](C#N)N(c3nc(CC)cs3)[C@@H]2CO)cc1	.	.	.	.	.	-
Cc1ccc(N=C2C(=O)Nc3ccccc32)cc1	-	-	-	-	-	-
